Bioassay records deposited in PubChem BioAssay by several laboratories.
Sampled rows, rich in hits. Any-hit rate of the full collection: about 27%.
CYP2C19 inhib: human CYP2C19 inhibition | 21% of 96,000 active | inhibition, % at 5 µM | CYP2C19 Supersomes, luciferin-H EGE luminescence, 30 min | P33261;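 active = CYP2C19 inhibition above a set limit at 5 µM in the primary screen, cut at about 50% in these data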
Target sequence (P33261 whole entry, looked up): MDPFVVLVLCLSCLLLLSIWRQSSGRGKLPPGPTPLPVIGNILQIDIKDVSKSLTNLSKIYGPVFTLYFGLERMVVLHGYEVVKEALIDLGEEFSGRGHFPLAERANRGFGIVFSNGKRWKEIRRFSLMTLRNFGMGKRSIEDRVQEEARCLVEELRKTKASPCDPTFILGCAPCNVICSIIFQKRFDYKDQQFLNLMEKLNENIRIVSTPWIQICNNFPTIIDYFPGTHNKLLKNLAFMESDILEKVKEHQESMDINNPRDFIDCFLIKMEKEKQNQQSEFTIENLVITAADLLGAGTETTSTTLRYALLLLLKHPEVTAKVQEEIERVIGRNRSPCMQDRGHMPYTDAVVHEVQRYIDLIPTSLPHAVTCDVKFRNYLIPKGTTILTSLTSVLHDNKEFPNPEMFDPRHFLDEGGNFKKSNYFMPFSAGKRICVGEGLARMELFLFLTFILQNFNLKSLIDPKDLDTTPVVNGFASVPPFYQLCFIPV
sEH act: increases human soluble epoxide hydrolase activity | activation, % at 2 µM | AID 717 | purified human sEH enzymatic activity, activator screen | P34913 | 0.04% of 91,000 active; in the data active = activation above about 37%
CYP2C19 act: activators of human cytochrome P450 2C19. AID 1025. activation factor at 5 µM. recombinant CYP2C19, luciferin-H EGE luminescence; hits give high values; 0 = fully inhibited enzyme, 1 = untreated enzyme. P33261. 96,000 tested, under 10 active;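 active = activation factor of at least 2 at 5 µM in the primary screen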
CYP2C9 activ: activators of human CYP2C9 | activation factor at 5 µM | recombinant CYP2C9, luciferin-H conversion, luminescence; hits give high values; factor 1 = untreated enzyme, 0 = blocked | P11712 | 1.4% of 96,000 active | AID 1024;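 active = activation factor of 2 or more for CYP2C9 at a 5 µM dose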
CYP2C9 inh: human CYP2C9 inhibition | P11712 | CYP2C9 Supersomes, luciferin-H conversion, luminescence | inhibition, % at 5 µM | 20% of 96,000 active | AID 777;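 active = blocking of liver enzyme CYP2C9 beyond about 50% at 5 µM, limit read from the data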
sEH inh: blocks human soluble epoxide hydrolase activity; P34913; recombinant human sEH enzymatic activity assay; inhibition, % at 2 µM; 0.34% of 91,000 active; AID 707; in the data active = inhibition above about 80%
Of the large screens only hits and unclear results are named; the others gave an inactive call.

Cc1cccc(C(=O)N/N=C/c2ccncc2)c1	CYP2C19 inhib 64
COc1ccc(N2C(=O)CSC23C(=O)N2CCCc4cccc3c42)cc1 (centres undefined)	none
CN1CC(=O)N(C)c2nc(Br)n(C)c2C1=O	none
CCOCCCNC(=O)C(c1ccc(Cl)cc1)N1CCC2(CC1)OCCO2 (centres undefined)	CYP2C19 inhib 59
CCCCCCCCC(=O)Nc1cc(C)ccc1OC	none (no result: CYP2C19 inhib, CYP2C19 act, CYP2C9 activ, CYP2C9 inh)
CC(=O)Nc1nc(S(=O)(=O)c2ccc(C)cc2)c(Cl)s1	CYP2C19 inhib 55.2
CC(C)(C)c1ccc(/C([O-])=C(/C(=S)NCc2ccco2)[n+]2ccccc2)cc1	none
COc1ccc(S(=O)(=O)N(CC(N)=O)C2CCCCC2)cc1Cl	CYP2C19 inhib 72
Nc1nc(CN2CCN(c3ccccc3F)CC2)nc(Nc2ccccc2)n1	CYP2C9 inh 77.4
CC(=O)Nc1cccc(Oc2ccc(-c3noc(C)n3)cc2)c1	CYP2C19 inhib 76.5, CYP2C9 inh 57.0
C#CCOC(=O)CCC(=O)Nc1cc(OC)nc(OC)n1	none
CCn1nccc1C(=O)Nc1ccc(Cl)cc1Cl	CYP2C19 inhib 63
CCCCc1ccc(NC(=O)CC(C)=O)cc1	none
COc1ccc(NC(=S)N2CCN(C/C=C/c3ccccc3)CC2)cc1OC	none
Clc1ccc(Cn2ncc3c(NCCN4CCOCC4)ncnc32)cc1	none
O=C(N/C=C/c1ccc(Cl)cc1)NCc1ccc(Cl)cc1	none
CC(C)(C)C(=O)Cn1ncc(N2CCCC2)c(Br)c1=O	none
O=C(NCc1cccs1)C(Cc1ccccc1)n1cccc1 (centres undefined)	CYP2C19 inhib 63.8, CYP2C9 inh 56.8 (no result: sEH act, sEH inh)
CC(C)OCCCNC(=O)CN1C(=O)CC(C)(C)S(=O)(=O)c2ccccc21	none (no result: sEH act, sEH inh)
Cn1c(=O)c2c(nc(Sc3nc4ccccc4n3CC(=O)N3CCCCC3)n2C)n(C)c1=O	none (no result: sEH act, sEH inh)
COc1ccc(CC(=O)Nc2cc(Cl)ccc2O)cc1	CYP2C19 inhib 92, CYP2C9 inh 59
Cc1nn(Cc2cccc(C(=O)N3N=C(C(F)F)CC3(O)C(F)F)c2)c(C)c1[N+](=O)[O-] (centres undefined)	CYP2C19 inhib 78.0, CYP2C9 inh 85.3
Cc1ccc(-c2csc(NC(=O)c3cccc([N+](=O)[O-])c3)n2)cc1	none
CCCCOc1ccc(S(=O)(=O)NC(=O)NCc2ccc(OCCC)cc2)cc1	none (no result: CYP2C19 inhib, CYP2C19 act, CYP2C9 activ, CYP2C9 inh)
CCOc1c(OC)cccc1C1CC(=O)Nc2cc3c(cc21)OCCO3 (centres undefined)	CYP2C19 inhib 93.9, CYP2C9 inh 69.7 (no result: sEH act, sEH inh)
CC1CCN(C(c2cccs2)c2nnnn2Cc2ccccc2)CC1 (centres undefined)	CYP2C19 inhib 88
COC(=O)C(NC(=O)c1ccccc1)(Nc1nc(C)cs1)C(F)(F)F (centres undefined)	none (no result: sEH act, sEH inh)
Cn1nc(C(F)(F)F)c(/C=N/OC(=O)c2ccccc2)c1Sc1ccc(Cl)cc1	CYP2C9 inh 89.0
CCOc1ccc(C2=CS/C(=C(\C#N)c3nnc4n3CCCCC4)N2CC)cc1	CYP2C19 inhib 53.9
Cc1cccc(-n2c(Cc3cc(=O)[nH]c(=O)[nH]3)nnc2SCC(=O)NCC2CCCO2)c1 (centres undefined)	none
O=C(O)C1(P(=O)(c2ccccc2)c2ccccc2)CCC1	none (no result: sEH act, sEH inh)
CCOC(=O)c1c(NC(=O)c2ccoc2C)sc(C(=O)N(C)C)c1C	CYP2C19 inhib 57, CYP2C9 inh 83
Cc1ccc2nc(Cl)c(CN(C(=O)c3cnccn3)C3CCCCC3)cc2c1	none
C=CCN1C(=O)C(Cc2ccc(OCC)cc2)S/C1=N\N=C\c1cccs1 (centres undefined)	CYP2C9 inh 54
COc1ccc(O)c(-c2[nH]ncc2C(=O)c2ccccc2C)c1	CYP2C19 inhib 90.2, CYP2C9 inh 86.9
COc1ccccc1C(=O)NCC(=O)n1nc(C)cc1C	CYP2C9 activ 3
C=CCc1cccc2cc(C(=O)N(C)C)c(=O)oc12	CYP2C9 activ 3
Cc1csc(=NC(=O)c2ccccc2)n1Cc1ccco1	CYP2C19 inhib 72
Cc1nc(NC(=O)c2ccco2)sc1-c1csc(Nc2ccc(Cl)cc2)n1	none
